SW480 rereplic: A quantitative high throughput screen for small molecules that induce DNA re-replication in SW480 colon adenocarcinoma cells | AID 624297, 2012 | Potency, µM (top dose mostly 46.1 µM), inactives show at the top dose re-replication activation, most hits filed as activators | 1.8% of 340,000 active | SW480 DNA re-replication, Hoechst DNA content imaging, 48 h; also: % of control where 0% means no effect; nearly all actives have a fitted effect of over 55% in size
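Image-based DNA-content assay: after two days of treatment, nuclei were labelled with the DNA dye Hoechst and imaged, and hits were compounds raising the count of nuclei showing high fluorescence intensity.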
MCF10A rerep: A quantitative high throughput screen for small molecules that induce DNA re-replication in MCF 10a normal breast cells; MCF 10A DNA re-replication, Hoechst nuclear intensity, 48 h; Potency, µM (doses to about 46.1 µM), without a hit: at the highest dose activity, positive = re-replication, usual class: activators; 2.9% of 350,000 active; also: % of control where 0% means no effect; nearly all actives have a fitted effect of over 50% in size
KB-V1 MDR tox: qHTS assay for MDR1-selective chemotherapeutics: Primary screen using the drug-selected MDR subline cells KB-V1 | KB-V1 MDR cells viability, CellTiter-Glo, 72 h | Potency, µM (series often up to 46.1 µM), usual class: cytotoxic | 3.4% of 400,000 active; also: % is scaled to controls: 0 for no effect and ±100 for the full control effect; nearly all actives have a fitted effect of over 60% in size
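Compound-treated KB-V1 multidrug-resistant cells, 72 h, 37 degrees C; viability by CellTiter-Glo. Fitted qHTS curves give the values.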
KB-3-1 cytotox: qHTS assay for MDR1-selective chemotherapeutics: Primary screen using the parental adenocarcinoma cell KB-3-1; Potency, µM (highest dose often 46.1 µM), usual class: cytotoxic; 1.4% of 400,000 active; KB-3-1 viability, CellTiter-Glo ATP luminescence, 72 h; also: % is scaled to controls: 0 for no effect and ±100 for the full control effect; nearly all actives have a fitted effect of over 60% in size
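Screening of KB-3-1 cells (DMEM, 10% FBS, phenol-red free) ran from lowest to highest compound concentration; after 72 h at 37 °C viability was read luminescently and curves fitted.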
HT1080 IDH1KD tx: qHTS for induction of synthetic lethality in tumor cells producing 2HG: qHTS for the HT-1080-IDH1KD cell line | HT-1080 IDH1 knockdown viability, ATP luminescence, 48 h | Potency, µM (highest dose often 46.1 µM), for the others: at the top dose activity, negative = toxicity, usual class: cytotoxic | 2% of 360,000 active;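 also: 0% = DMSO wells and -100% = cell-free medium wells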
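Luminescent ATP read-out (CellTiter-Glo, 10 min at room temperature) after 48 h compound exposure at 37 °C gave viability of IDH1-knockdown HT-1080 cells. Activity was normalised to DMSO and cell-free wells, then fitted as concentration-response curves.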
HT1080-NT tox: qHTS for induction of synthetic lethality in tumor cells producing 2HG: qHTS for the HT-1080-NT fibrosarcoma cell line. 1.6% of 360,000 active. Potency, µM (titrated, usually from 46.1 µM), inactives show top-dose activity, negative = less viability, usual class: cytotoxic. AID 686970, 2013. HT-1080-NT fibrosarcoma viability, CellTiter-Glo ATP luminescence, 48 h;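 also: NT is the 2HG producing partner of a matched IDH1 knockdown line; 0% = DMSO-treated cells and -100% = media-only wells without cells; nearly all actives have a fitted effect of over 55% in size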
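750 cells/well, RPMI + 5% FBS; 2 h settle, compound pin-transfer, 48 h at 37 degrees C. CellTiter-Glo 10 min RT, luminescence. Normalized to DMSO and media-only wells.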
The depositor's hits bear a star; i = inactive; ? = inconclusive; . = not tested or not shown; [ ] = another dose, or the depositor's remark. In the library only some 8% were active in any assay of this set; here they are far more common. Calls follow the shape of the dose curve; as a rule, active = well fitted curve in the direction sought with a large enough effect; inconclusive = small, poorly fitted or top-dose-only effect, or another doubt; inactive = no such curve, though single readings can be large; an effect the other way counts as inactive or inconclusive. Potency is read from the fitted curve at half-maximal effect.

SMILES | SW480 rereplic | MCF10A rerep | KB-V1 MDR tox | KB-3-1 cytotox | HT1080 IDH1KD tx | HT1080-NT tox
CC(=O)NC(c1ccc(C)cc1)c1cc([N+](=O)[O-])c2cccnc2c1O (centres undefined) | -7.7% | 25.3% | ? | ? | ? | ?
COc1ccc(CCNC(=O)c2nn(C)c3c2CS(=O)(=O)c2ccccc2-3)cc1OC | 23.1µM* | ? | i | i | 11.3% | 6.1%
O=C(Cn1c(SCCOc2ccccc2Cl)nc2ccccc21)N1CCCCC1 | . | . | ? | i | . | .
COc1ccc(C(C)(O)c2nc(-c3cccc(C(=O)O)c3)cs2)cc1 (centres undefined) | . | . | i | i | -1.2% | 6.7%
CC12CC(c3ccccc3O1)N(C(=O)c1ccco1)C(=S)N2c1ccc(F)cc1 (centres undefined) | 12.4% | 11.6µM* | i | i | ? | ?
Cc1cc(C)c2nc(NNC(=O)c3ccc(S(=O)(=O)N4CC(C)CC(C)C4)cc3)sc2c1 (centres undefined) | ? | ? | i | i | 11.6µM* | ?
O=S(=O)(NCC(c1ccco1)N1CCc2ccccc2C1)c1ccc(Br)cc1 (centres undefined) | -461.3% | 4.11µM* | i | i | ? | ?
FC(F)Oc1ccc(-c2c[n+]3c(n2-c2ccccc2)CCCCC3)cc1 | -3.5% | 14.3% | i | ? | ? | ?
Nc1c(C(=O)NCC2CCCO2)c2nc3ccccc3nc2n1-c1ccccc1 (centres undefined) | ? | ? | ? | i | ? | ?
O=C1CCCC2=C1C1(CCS(=O)(=O)C1)N=C(Nc1nc3ccccc3o1)N2 (centres undefined) | . | . | i | i | . | .
Cc1nc(SCC(=O)NCC2CCCO2)c2cc(-c3ccccc3)sc2n1 (centres undefined) | -2.7% | 20.6µM* | ? | ? | -27.0% | ?
Cc1ccc(CNC(=O)Cc2ccc(-n3cccc3)cc2)cc1 | 4.11µM* | 5.8µM* | 2.31µM* | 7.31µM* | 4.61µM* | ?
COc1cc(CN2CC(=O)N(c3ccc(C)cc3)C2=S)cc(OC)c1OC | -83.2% | -43.0% | 10.3µM* | ? | -7.2% | -6.0%
CCN(CC)C(=O)n1cnc(-c2ccccc2)c1-c1ccccc1 | 0.3% | 24.7% | 20.6µM* | i | 11.0% | 12.0%
COc1ccc(-c2csc3nc(C)nc(N4CCC(C)CC4)c23)cc1OC | 18.9% | ? | ? | ? | ? | 18.4µM*
CCOCc1cnc(C)nc1NCC(=O)c1c(C)[nH]c2cc(C)ccc12 | -5.6% | 0.0% | i | 16.4µM* | -1.9%[9.24 µM] | ?
COc1cc(NC(=O)c2ccc(-n3cnc4cccnc43)cc2)cc(OC)c1 | . | . | i | ? | . | .
COc1ccc(C(=O)COC(=O)C(CCSC)NS(=O)(=O)c2ccc(Cl)cc2)cc1 (centres undefined) | -79.3% | 7.8% | 23.1µM* | i | 2.2% | -1.1%
Cc1ccc(NC(=O)CCNS(=O)(=O)c2ccc3c(c2)CCN3C(=O)C2CC2)c(Cl)c1 | . | . | i | i | . | .
Cc1ccc(NC(=S)N(CCN(C)C)Cc2cc3cccc(C)c3[nH]c2=O)cc1 | 20.6µM* | ? | 3.26µM* | i | -18.9% | -10.0%
Cc1ccc(S(=O)(=O)Nc2cc(=O)[nH]c(SCc3ccc(Cl)cc3)n2)cc1 | -71.1% | 18.4µM* | i | i | -12.0% | -1.8%
CCc1ccc(NC(=O)NCCc2c(C)nn(C)c2C)cc1 | . | . | i | i | . | .
Cc1ccc(NC(=O)COC(=O)c2nn(-c3ccc(Cl)cc3)cc2O)cc1 | -0.2% | ? | i | i | ? | ?
O=C(Nc1ccc2ccccc2c1)Nc1nnc(C2CCCCC2)s1 | . | . | ? | i | . | .
Cc1nc(N2CCCC2)ncc1C(=O)Nc1ccc(F)cc1F | . | . | i | i | . | .
SMILES | SW480 rereplic | MCF10A rerep | KB-V1 MDR tox | KB-3-1 cytotox | HT1080 IDH1KD tx | HT1080-NT tox
COc1ccc(CC(=O)NCC(c2ccc(N(C)C)cc2)N2CCOCC2)cc1OC (centres undefined) | . | . | i | i | . | .
O=C(N/N=C/c1cc([N+](=O)[O-])ccc1O)C1CC1 | -3.1% | ? | i | ? | ? | ?
CCOc1ccccc1C=NNC(=O)C(=O)NN=Cc1ccccc1OCC | -12.9% | -5.6% | i | i | -1.7% | -3.3%
CCOC(=O)c1cccc(NC(=O)c2c(NCc3ccccc3)[nH]c(=O)[nH]c2=O)c1 | ? | 5.8µM* | ? | ? | ? | ?
Cc1ccc2c(c1)-c1nc(-c3ccc4c(c3)NC(=O)CO4)cc(-c3ccc(F)cc3)c1CO2 | . | . | i | i | . | .
C=CCc1cccc(/C=N/NC(=O)c2ccccc2OC)c1O | ? | 2.3% | i | i | 16.4µM* | ?
O=C(Nc1ccccc1C(=O)Nc1nnc(C(F)(F)F)s1)c1ccccc1 | -56.7% | ? | ? | ? | 4.61µM* | 3.26µM*
CN(C)c1ccc(/C=C/c2ccnc3c(-c4ccccc4)cccc23)cc1 | . | . | ? | i | . | .
COc1ccccc1CCC(=O)Nc1ccc2c(c1)c(=O)n(C)n2Cc1ccc(F)cc1 | . | . | ? | 8.2µM* | 5.8µM* | 3.26µM*
Cc1onc(-c2ccccc2Cl)c1C(=O)Nc1nc2ccc(S(C)(=O)=O)cc2s1 | 0.8% | -3.9% | i | i | ? | 14.6µM*
CC(=O)Nc1ccc(NC(=O)C2Cc3c(-c4ccco4)ccnc3O2)cc1 (centres undefined) | . | . | i | i | -1.4% | 1.0%
FC(F)(F)c1nc(-c2cccs2)ncc1-c1nnnn1-c1ccc(Cl)cc1 | 5.7% | 6.51µM* | 16.4µM* | ? | ? | ?
COc1ccc(NC(=O)C2(S(=O)(=O)c3ccc(C)cc3)CC2)c(OC)c1 | . | . | i | i | . | .
CN(Cc1nccs1)C(=O)c1cc(COc2cccc3cnccc23)on1 | -2.0% | ? | i | i | 9.2µM* | 23.1µM*
Cc1cc(C)cc(-n2ncc3c2CCCC3NC(=O)CN2CCCC2=O)c1 (centres undefined) | -7.5% | 7.6% | i | ? | -2.0% | 3.9%
CO/N=C(\C(=O)N[C@@H]1C(=O)N2C(C(=O)[O-])=C(C[n+]3cccc4c3CCC4)CS[C@H]12)c1csc(N)n1 | -0.3% | 14.9% | . | . | . | .
CCOc1cc2c3c(c1)C1(OCCO1)C(=O)N3C(C)(C)CC2C (centres undefined) | -6.1% | 12.7% | i | i | -2.3%[9.24 µM] | -1.4%

Source: PubChem
